# Experimental data from PubChem BioAssay (Tox21).
# Records with an inconclusive call do not appear. The source made the active and inactive calls. The call rests on the fitted dose curve; in most records, active means well fitted activation curve with a large enough effect in the signal ratio in the repeat runs (not every such curve was filed as active); inconclusive means weak or mixed curves, or effect the other way; inactive means no such curve, though single readings can be large or run the other way; the % refers to the signal ratio.
# Target: Glucocorticoid receptor (Homo sapiens) (UniProt P04150)
# Sequence (P04150 whole entry, looked up): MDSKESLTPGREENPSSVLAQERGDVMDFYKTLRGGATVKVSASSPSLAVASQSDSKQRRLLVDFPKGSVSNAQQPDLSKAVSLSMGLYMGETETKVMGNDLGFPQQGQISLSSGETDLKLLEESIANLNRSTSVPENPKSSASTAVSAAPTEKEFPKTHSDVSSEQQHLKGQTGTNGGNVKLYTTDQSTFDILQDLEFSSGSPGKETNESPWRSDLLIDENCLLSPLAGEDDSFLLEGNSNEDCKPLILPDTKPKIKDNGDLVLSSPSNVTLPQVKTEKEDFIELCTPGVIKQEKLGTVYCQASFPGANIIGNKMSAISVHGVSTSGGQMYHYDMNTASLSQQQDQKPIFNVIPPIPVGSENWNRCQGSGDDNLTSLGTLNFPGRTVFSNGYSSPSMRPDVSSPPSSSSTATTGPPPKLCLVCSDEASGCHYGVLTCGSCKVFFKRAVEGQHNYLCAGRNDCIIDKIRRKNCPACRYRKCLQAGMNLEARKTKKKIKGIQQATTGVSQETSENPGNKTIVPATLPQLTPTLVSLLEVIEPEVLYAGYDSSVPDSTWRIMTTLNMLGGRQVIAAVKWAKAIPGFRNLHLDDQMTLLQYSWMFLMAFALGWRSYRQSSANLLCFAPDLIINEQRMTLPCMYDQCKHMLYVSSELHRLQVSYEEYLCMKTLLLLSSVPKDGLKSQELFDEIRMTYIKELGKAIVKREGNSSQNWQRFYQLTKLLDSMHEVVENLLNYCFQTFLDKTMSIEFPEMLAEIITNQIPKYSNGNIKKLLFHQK
# Test: qHTS assay to identify small molecule agonists of the glucocorticoid receptor (GR) signaling pathway (AID 720691)
# Conditions: GR-bla HeLa, beta-lactamase reporter ratio, 18 h; series mostly up to 62.4 µM; activation: at the top concentration
# Source text: U.S. Tox21 Program National Center for Advancing Translational Sciences [NCATS] NIH Chemical Genomics Center [NCGC] U.S. Environmental Protection Agency [EPA] National Institutes of Environmental Health Sciences [NIEHS] National Toxicology Program [NTP] U.S. Food and Drug Administration [FDA] Tox21 Assay Overview: The Glucocorticoid receptor (GR) is one of the members of the nuclear receptor family of ligand-dependent transcription factors. GR plays a critical role in carbohydrate, protein and lipid metabolisms and programmed cell death. CellSensor GR-bla HeLa cell line (Invitrogen) contains a beta-lactamase reporter gene under the control of the glucocorticoid response element stably integrated into HeLa cells, a cervical cancer cell line that expresses glucocorticoid receptor. The activation of the reporter gene under culture conditions can be detected by fluorescence intensity. This cell line has been used to screen the Tox21 10K compound library and to identify the compounds that activate the GR signaling.
# Tox21 Assay Protocol Summary: The GR-bla HeLa cells were dispensed at 1500 cells/6 ul/well in 1536-well black wall/clear bottom plates using a Multidrop Combi (ThermoFisher Scientific, Waltham, MA) dispenser. After the assay plates were incubated at a 37 C/5% CO2 incubator for 4 hours, 23 nL of compounds dissolved in DMSO, positive controls or DMSO only was transferred to the assay plate by a pintool station (Kalypsys, San Diego, CA). The plates were incubated at 37 C for 18 hours. After 1 uL of LiveBLAzerTM B/G FRET substrate was added using a Flying Reagent Dispenser (Aurora Discovery, San Diego, CA), the plates were incubated at room temperature for 2 hours, and fluorescence intensity was measured by an Envision plate reader (PerkinElmer, Shelton, CT).
# On the % scale 0 is the no-effect control and ±100 the full control effect.
Compound,activation,Potency
CC(C)(O)C(=O)c1ccc(OCCO)cc1,-8.64% (inactive),
CC(C)(O)Cc1ccccc1,0.0303% (inactive),
OCCCCCCO,-0.277% [at 79.2 µM] (inactive),
N#CC1(O)CCCCC1,0.203% [at 79.2 µM] (inactive),
O=S(=O)(O)c1ccccc1O,0.272% (inactive),
C=C[Si](OC)(OC)OC,-1.73% (inactive),
CC(=O)N[C@@H](CCC(N)=O)C(=O)O,-3.52% (inactive),
COC(=O)[C@H]1[C@H]2C[C@@H]3c4[nH]c5cc(OC)ccc5c4CCN3C[C@H]2C[C@@H](OC(=O)COc2ccc(OC)cc2)[C@@H]1OC,-3.87% (inactive),
O=C(O)c1ccc[n+]([O-])c1,-1.8% (inactive),
Nc1nc2c(ncn2CCC(CO)CO)c(=O)[nH]1,1.3% (inactive),
CCC(=O)/C=C/c1ccc(OC)cc1,-6.85% (inactive),
COC(=O)CCCC(=O)O,0.392% (inactive),
CN(C)CCn1nnnc1SCC1=C(C(=O)O)N2C(=O)[C@@H](NC(=O)Cc3csc(N)n3)[C@H]2SC1,-1% [at 29.2 µM] (inactive),
CCCCC1CCCCC(=O)O1 (stereo not given),-1.9% (inactive),
CC(C)c1cccc(O)c1,-1.1% [at 79.2 µM] (inactive),
CC(C)c1cccc(C(C)C)c1N,-0.0032% (inactive),
CC(C)(O)c1ccccc1,1.14% (inactive),
C=C(C)C(=O)OCCC(C)OC(=O)C(=C)C (stereo not given),2.44% (inactive),
Cc1ncc(CSSCc2cnc(C)c(O)c2CO)c(CO)c1O,0.455% (inactive),
COc1ccc(COC=O)cc1,1.38% (inactive),

Compound,activation,Potency
C#CC(O)C(CC)CCCC (stereo not given),-2.53% (inactive),
CCC(C(=O)NC(N)=O)c1ccccc1 (stereo not given),,inactive
COc1cc(CCC(C)=O)ccc1O,-2.18% (inactive),
CC(=O)c1ccc(C)cc1,1.83% (inactive),
Oc1cc(O)c2c(c1)O[C@H](c1ccc(O)c(O)c1)[C@H](O)C2,-1.46% (inactive),
C1C2OC2C2C1C1CC2C2OC12 (stereo not given),0.678% [at 79.2 µM] (inactive),
NC(=S)Nc1cccc2ccccc12,-4.91% [at 6.9 µM] (inactive),
NC(N)=NS(=O)(=O)c1ccc(N)cc1,0.297% [at 29.2 µM] (inactive),
CCCC(C)CO (stereo not given),0.0259% (inactive),
COC(C(=O)O)c1ccccc1 (stereo not given),0.443% (inactive),
O=C(O)/C=C/c1ccc(Cn2ccnc2)cc1,3.54% [at 29.2 µM] (inactive),
O=C(O)C(O)[C@H](O)[C@@H](O)[C@H](O)[C@H](O)CO (stereo not given in full),-3.01% [at 79.2 µM] (inactive),
CC1=CC(C)C(C=O)C(C)C1 (stereo not given),2.42% (inactive),
CCCCCCCCN(C)CCCCCCCC,2.81% [at 79.2 µM] (inactive),
N#CCN(CC#N)CCN(CC#N)CC#N,-0.631% (inactive),
C(=C(c1ccccc1)c1ccccc1)c1ccccc1,0.372% (inactive),
C[N+](C)(C)CC[N+]1(C)Cc2c(Cl)c(Cl)c(Cl)c(Cl)c2C1,1.07% (inactive),
CCCOCC(C)OCC(C)O (stereo not given),-0.585% [at 79.2 µM] (inactive),
C=C(C)C1CC=C(C)C(O)C1 (stereo not given),2.45% [at 79.2 µM] (inactive),
Nc1[nH]c(=O)ncc1F,0.0626% [at 29.2 µM] (inactive),
